Active and inactive are the calls of the source.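 How the source made its calls: active means NF-kB reporter IC50 at most 10 µM, IL-8 IC50 within fivefold of it with bacterial filtrate but not with TNF-alpha; inactive means the rest.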
What follows are compounds tested against Interleukin-8 (Homo sapiens) (UniProt P10145) (assay: inhibitors of NFkB activation in CF airway cells, SAR follow-up, KKLEB cells, panel, IL8 HTRF, NFkB-GFP (AID 651592;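 further: immortalized cystic fibrosis airway epithelial KKLEB cells with an NF-kB GFP reporter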)). Details: PAF/TNFa-induced NFkB-GFP / IL8 HTRF, mean of runs.
Interleukin-8 (Homo sapiens), sequence (P10145 whole entry, looked up): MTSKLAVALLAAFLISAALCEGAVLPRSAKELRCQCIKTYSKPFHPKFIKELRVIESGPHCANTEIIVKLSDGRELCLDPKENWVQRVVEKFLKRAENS

outcome, inactive:
O=C(Nc1ccc(N2CCN(C(=O)c3ccccc3Cl)CC2)cc1)c1ccccc1
O=C(Nc1ccc(N2CCN(C(=O)c3ccc(F)cc3)CC2)cc1)c1cncc(Br)c1
CCOc1ccc(NCc2cc3c(-c4ccc(F)cc4)nn(-c4ccccc4)c3[nH]c2=O)cc1
O=C(Nc1ccc(N2CCN(C(=O)c3ccccc3Cl)CC2)cc1)c1cncc(Br)c1
CCOc1ccc(NCc2cc3c(C)nn(-c4ccccc4)c3[nH]c2=O)cc1
O=C(Nc1ccc(N2CCN(C(=O)c3ccccc3)CC2)cc1)c1cncc(Br)c1

outcome, active:
O=C(Nc1ccc(N2CCN(C(=O)c3ccccc3)CC2)cc1)c1ccccc1
O=C(Nc1ccc(N2CCN(C(=O)c3ccc(F)cc3)CC2)cc1)c1cccnc1
O=C(Nc1ccc(N2CCN(C(=O)c3ccccc3Cl)CC2)cc1)c1ccncc1
O=C(Nc1ccc(N2CCN(C(=O)c3ccccc3)CC2)cc1)c1ccncc1
O=C(Nc1ccc(N2CCN(C(=O)c3ccccc3F)CC2)cc1)c1cc(Br)cc(Br)c1
O=C(Nc1ccc(N2CCN(C(=O)c3ccccc3)CC2)cc1)c1cccc(Br)c1
O=C(Nc1ccc(N2CCN(C(=O)c3ccccc3F)CC2)cc1)c1cccnc1
O=C(Nc1ccc(N2CCN(C(=O)c3ccccc3Cl)CC2)cc1)c1cccnc1
O=C(Nc1ccc(N2CCN(C(=O)c3ccc(F)cc3)CC2)cc1)c1cc(Br)cc(Br)c1
O=C(Nc1ccc(N2CCN(C(=O)c3ccccc3Cl)CC2)cc1)c1cc(Br)cc(Br)c1
O=C(Nc1ccc(N2CCN(C(=O)c3ccc(F)cc3)CC2)cc1)c1ccccn1
O=C(Nc1ccc(N2CCN(C(=O)c3ccccc3F)CC2)cc1)c1ccccc1
O=C(Nc1ccc(N2CCN(C(=O)c3ccccc3)CC2)cc1)c1ccccn1
Cc1ccc(CNCc2cc3c(C(C)(C)C)nn(-c4ccccc4)c3[nH]c2=O)cc1
Cc1ccc(NCc2cc3c(C(C)(C)C)nn(-c4ccccc4)c3[nH]c2=O)cc1
CCOc1ccc(NCc2cc3c(-c4ccc(OC)c(OC)c4)nn(-c4ccccc4)c3[nH]c2=O)cc1
O=C(Nc1ccc(N2CCN(C(=O)c3ccccc3)CC2)cc1)c1cc(Br)cc(Br)c1
O=C(Nc1ccc(N2CCN(C(=O)c3ccc(F)cc3)CC2)cc1)c1ccccc1
O=C(Nc1ccc(N2CCN(C(=O)c3ccccc3Cl)CC2)cc1)c1cccc(Br)c1
O=C(Nc1ccc(N2CCN(C(=O)c3ccc(F)cc3)CC2)cc1)c1ccncc1
O=C(Nc1ccc(N2CCN(C(=O)c3ccccc3)CC2)cc1)c1cccnc1
O=C(Nc1ccc(N2CCN(C(=O)c3ccccc3F)CC2)cc1)c1cccc(Br)c1
O=C(Nc1ccc(N2CCN(C(=O)c3ccccc3F)CC2)cc1)c1ccncc1
CCOc1ccc(NCc2cc3c(C(C)(C)C)nn(-c4ccccc4)c3[nH]c2=O)cc1
O=C(Nc1ccc(N2CCN(C(=O)c3ccc(F)cc3)CC2)cc1)c1cccc(Br)c1
CCOc1ccc(NCc2cc3c(C(C)(C)C)nn(-c4ccc(Cl)cc4)c3[nH]c2=O)cc1
O=C(Nc1ccc(N2CCN(C(=O)c3ccccc3F)CC2)cc1)c1ccccn1
O=C(Nc1ccc(N2CCN(C(=O)c3ccccc3Cl)CC2)cc1)c1ccccn1

Reference: PubChem BioAssay AID651592 (Sanford-Burnham Center for Chemical Genomics, 2012)
